Source: ChEMBL document CHEMBL4888484, “Replenishing the malaria drug discovery pipeline: Screening and hit evaluation of the MMV Hit Generation Library 1 (HGL1) against asexual blood stage Plasmodium falciparum ,using a nano luciferase reporter read-out” (2022)
Hit rate of the full screen: of about 4,800 compounds, about 410 (8.5%) showed an effect of 50% or more. This excerpt belongs to a sample that is enriched for strong results.

Tested on: Plasmodium falciparum
Assay: Confirmatory screen in NF54 pLDH assay, in single point, at 2uM, 72h
Type: functional, Erythrocyte
Settings: timepoint 72 hour

Compound	% Inhibition
O=C(Nc1cc(-c2onc3c2CCCC3)cc(C(F)(F)F)c1)c1cncc(Br)c1	95%
Cc1ccccc1-c1cc2c(N3CCN(C4CCCCC4)CC3)nccn2n1	4%
COC(=O)c1ncn2c1C(=O)N(Cc1ccccc1OC)[C@](C)(C(=O)NC1CCCCC1)C2	11%
O=S(=O)(c1cccnc1)N(CC1CCCCC1)c1cnccn1	10%
COc1ccc(C(O)CN2CCC(c3ccccc3)C2)cc1F (stereo not given)	9%
O=c1[nH]c2ccccc2nc1-c1cc(Br)ccc1NS(=O)(=O)c1cccc2nsnc12	3%
Cc1[nH]c2nc3ccccc3n2c(=O)c1Cc1ccccc1Cl	-15%
Cc1ccc(O)c(CNCC2(c3ccccc3Cl)CCOCC2)n1	98%
COc1cccc(-c2cc(O)cc(CC[C@H]3CCCCN3)c2)n1	89%
Cc1nc(-c2ccc3[nH]c(=O)[nH]c3c2)cs1	9%
CCc1ccc(NC(=O)[C@H](C)N2CCC(NS(=O)(=O)c3cccs3)CC2)cc1	77%
CC(C)[C@H](NC(=O)c1ccc(Cl)cc1Cl)C(=O)O	-5%
COc1cccc(-c2nc(C)c(C(=O)Nc3nc(C(C)C)n[nH]3)s2)c1	10%
c1ccc(C2=NN(c3ccc(-c4cc(-c5ccccc5)[n+](-c5ccccc5)c(-c5ccccc5)c4)cc3)[C@H](c3ccccc3)C2)cc1	97%
O=C(c1cccc2cc[nH]c12)N(CC1CC1)C1CC1	12%
CCn1ccnc1C(=O)Nc1ccc(OC)nc1	7%
Cc1cnc(C2CCN(C(=O)[C@@H]3CNC(=O)O3)CC2)s1	2%
O=C(CCC(=O)Nc1cccnc1)NCc1ccc2c(c1)OCO2	6%
CC(C)C(=O)N1CC[C@H](CC(=O)NCc2ccncc2)C1	5%
O=C(Nc1ccc2c(c1)CNCC2)C1CC1c1ccc(F)c(F)c1 (stereo not given)	15%
CN(C)c1ccc(NN=C2N=NN=N2)cc1	3%
Cc1noc(OCCc2ccccc2)n1	11%
CCN(CC)c1ccc(C(=O)Nc2ccc3nc(N4CCCC4)cc(C)c3c2)cc1	93%
CCOC(=O)NC(c1ccccc1F)C1CCCCC1=O (stereo not given)	1%
COCCOC(=O)c1cc(C(F)(F)F)cc(C(=O)OCCOC)n1	11%
COc1cccc(CNCc2ccc3c(c2)OCO3)c1OCc1ccc(Cl)cc1Cl	10%
O=C(Nc1cc(NC(=O)c2ccc(F)cc2)cc(Oc2cccnc2)c1)c1ccc(F)cc1	5%

Compound	% Inhibition
COc1ccc(OC)c(CCNC(=O)Cn2ccc3cc(S(=O)(=O)N4CCCC4)ccc32)c1	11%
CCn1cc(C#N)c(=O)c2cc(F)c(N3CCN(Cc4ccccc4)CC3)cc21	78%
c1ccc(CNc2ncnc3c2cnn3-c2ccccn2)cc1	7%
Cc1nc(N)nc(C)c1C(=O)Nc1ccc(Nc2ncccn2)cc1	36%
CCC1(CC)NC(=O)N(CC(=O)Nc2cccc(CC(=O)OC)n2)C1=O	-20%
CNc1nc(NCc2ccccc2)nc2ccccc12	91%
Cc1noc(C)c1C(=O)NC[C@H](O)Cn1ccccc1=O	6%
CCc1ncsc1C(=O)OCC1(C#N)CCOCC1	-2%
O=C(c1cnc2ccccc2n1)N1CCCC1	-1%
CC(=O)Nc1cccc(NC(=O)Cn2c(=O)n(CCc3cccs3)c(=O)c3ccccc32)c1	10%
Clc1ccc(Cl)c(-c2ccc(CNn3cnnc3)o2)c1	11%
CC(C)c1nnc(CNc2ccc(C#N)cc2)o1	8%
COCCN(CC(N)=O)CC(=O)NCc1ccccc1F	9%
CCO[C@@]1(c2ccccc2)NC(=O)c2cc3c(cc21)OCCO3	-18%
O=C(CN1C(=O)COc2ccccc21)N1CCC[C@H](c2nc3ccccc3s2)C1	-13%
CCOc1c(CNC[C@H](C)O)cc(Br)cc1OC	5%
COc1cccc(C(=O)c2c[nH]c(C(=O)NCc3cccc(C(F)(F)F)c3)c2)c1	6%
Cc1nc2cc3c(cc2n1CC(=O)Nc1ccc(Cl)cc1)OCCCO3	15%
O=C1CCc2cc(N[C@@H](C(=O)N3CCCC3)c3ccccc3)ccc2N1	5%
OCCNCc1c(Cl)cccc1Cl	4%
COc1ccc(NC(=O)C2=Cc3cc(Cl)cc(OC)c3OC=C2)cc1	-1%
Cc1cc(NCCc2nccn2C)ncn1	-4%
Cc1cc(C(=O)N[C@@H](C)c2nnc3n2CCCCC3)c(C)s1	3%
Cc1cc(S(=O)(=O)NC[C@H]2CCCCN2)sc1C	-6%
Cc1ccc(S(=O)(=O)N2CCC[C@H](C(=O)NCc3cccc(NC(=O)N4CCCC4)c3)C2)s1	8%
Cc1ocnc1C(=O)N[C@H]1CCN(c2ccc(Cl)c(F)c2)C1=O	7%
O=C(Nc1ccc2c(c1)cc(C(=O)Nc1ccc(C(F)(F)F)cc1)n2Cc1cccc(F)c1)c1ccccc1Cl	-25%

Compound	% Inhibition
Cc1ccc(C)c(C(=O)Cn2nc3ccc(-c4ccc(Cl)cc4)nn3c2=O)c1	6%
CC(C)c1cccc(Nc2nc3ccncc3n(C(C)C)c2=O)c1	94%
CCc1nnc(NC(=O)NCc2c[nH]nn2)s1	-6%
C#C[C@H](C)OC(=O)c1cccc(Nc2cnccn2)c1	10%
O=S(=O)(c1ccc2ccccc2c1F)N1CC(CO)C1	-13%
Cc1cc(C(=O)NCCCS(N)(=O)=O)c(Cl)cc1F	-7%
COC(=O)c1ccc(Nc2nc(C)c3nc(C)n(-c4ccc(C(=O)OC)cc4)c3n2)cc1	3%
O=C(N[C@@H]1CC=C(c2ccc(F)cc2)CC1)c1nc2n(n1)CCCN2	10%
CN1CCN(C(=O)CNC(=O)c2cccc(Cl)c2)CC1	8%
Cc1cc(F)c(C(=O)Nc2nc(-c3cnn(C)c3)cs2)cc1F	-4%
O=C(Cc1ccc(N(Cc2cccc(F)c2)C(=O)C2CCCC2)cc1)NCCN1CCCCC1	43%
CCN(C[C@H]1CCCO1)C(=O)c1cnc(Cc2ccccc2)s1	-15%
CCN(C)C1(CNC(=O)c2ccc(-c3cc(F)ccc3O)cc2)CCCC1	11%
CCCNC(=O)Cn1nc2cc(-c3ccc(OC)cc3)nc(C)n2c1=O	-8%
O=C(Nc1ccc(OC(F)F)cc1)c1cc(C2CC2)nc2c1c(C1CC1)nn2-c1ccccc1	-5%
O=C1C2CC=CCC2C(=O)N1CNc1ccc(Cl)cc1 (stereo not given)	-9%
COc1ccc(-c2noc([C@H](C)NC(=O)N3CCNC(=O)C3)n2)cc1OC	6%
COc1ccc(C(=O)N(C(=O)c2ccc(OC)cc2)c2c3c(nc4ccccc24)CCCC3)cc1	61%
CC(C)(C)c1nc(Cn2cnc3ncc(Br)cc32)no1	6%
Cc1ccc(-c2ccnc3c(C(=O)N4CCOCC4)cnn23)cc1C	2%
Cc1ccc2nc(-c3cc4ccccc4o3)cn2c1	52%
c1ccc(CCc2nnc3n2CCOC3)cc1	3%
O=C1NCCCOc2cccc(c2)[C@H]2c3ccc(cc3CCN2C(=O)CCN2CCOCC2)Oc2ccc(O)c1c2	50%
O=C1C[C@H](c2nc3cc(Cl)ccc3o2)CN1c1ccc(F)cc1	-13%
Cc1cccc(C(=O)Nc2c(C#N)c(-c3ccccc3)c(-c3ccccc3)n2Cc2ccccc2)c1	13%
Cc1ccc(C(=O)Nc2cc3c4c(c2)C2CCCC2CN4CC2CCCC32)cc1 (stereo not given)	54%
O=C(NCC1CCCCC1)c1cn[nH]c1-c1ccccc1	6%

Compound	% Inhibition
Clc1cccc(N2CCN(Cc3ccc(OC4CCNCC4)cc3)CC2)c1	14%
CC1=NN(S(=O)(=O)c2ccc(F)cc2)C(=O)c2ccccc2O1	5%
O=C(NCC1CCOCC1)c1ccc2n[nH]c(=O)n2c1	6%
O=C(COc1ccc(Cl)cc1)N1CC(n2cnnc2C2CC2)C1	-4%
CCOc1ccc2sc(NC(=O)Cn3cnc4nc(N5CCCCC5)sc4c3=O)nc2c1	-1%
c1coc([C@H](CNC2CCCC2)N2CCCC2)c1	-12%
CCOC(=O)[C@@H]1C(=O)Nc2cc(OC)ccc21	9%
CCn1nc(-n2cnnc2)c(NS(=O)(=O)c2ccc(Br)cc2C)c1C	12%
O=C(c1cccc(C(=O)N2CCN(C(c3ccccc3)c3ccccc3)CC2)c1)N1CCN(C(c2ccccc2)c2ccccc2)CC1	26%
Oc1cccc(CN2CCC3(CC2)C[C@H](c2ccccc2)CN(C2CC2)C3)c1	29%
CCOc1cc(CNC2CCN(C(C)=O)CC2)ccc1OCc1c(F)cccc1Cl	13%
COc1ccc(-c2cc(C(=O)N[C@H]3CCN(c4ccc(=O)n(C)n4)C3)c(C)n2C)cc1	41%
Cc1cc(C(=O)N[C@@H](C)C(=O)N2CCCCC2)c2nc3n(c2n1)CCCCC3	8%
Cc1ccc(S(=O)(=O)N2CC[C@H](CC(=O)NCc3ccccc3)C2)c(C)c1	-22%
CC1CCC(N(C)C(=O)c2cc(S(=O)(=O)N3CCCCC3)ccc2N2CCCC2)CC1 (stereo not given)	-10%
O=C(c1ccccc1)n1c(=O)n(C(=O)c2ccccc2)c2ccccc21	7%
Cc1cc(CN2C(=O)N[C@@]3(CCCCc4ccccc43)C2=O)no1	6%
COc1cc(NC(=O)Cn2c(=O)n(C)c(=O)c3c2c(-c2ccccc2)cn3C)cc(OC)c1OC	-8%
CCOc1cc(CNCCN2CCOCC2)cc(Cl)c1OCc1ccccc1	9%
Cc1cccc2c(-c3cc(N)nc(N)n3)c[nH]c12	100%
Cc1nn(Cc2cccc(F)c2)c(C)c1NC(=O)c1cccc(COc2ccc(Br)cc2)c1	16%
Cn1cncc1CC(=O)Nc1ccnc(NC(=O)OC(C)(C)C)c1	100%
Cc1cc(C)n(CCC(=O)N2CC[C@H](c3nc(C4CCOCC4)no3)C2)n1	9%
CCOc1cc(Cl)c(Cl)c(C#N)c1OC(C)=O	6%
